The results in this text go back to PubChem BioAssay (NCI).

About 83,000 compounds went through this panel and 20% of them were active in at least one assay; those are over-represented in the sample as a whole.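 96-well plates, one dose, 48 hours. Percent growth reported; active if below 10.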 Unmarked numbers belong to inactive results. Calls of active or inactive are those of the source.

Among the test systems are K-562 leukemia; MALME-3M melanoma; MDA-MB-231 breast; RXF 393 renal; SF-268 CNS; SF-295 CNS; SF-539 CNS; UACC-257 melanoma; M14 melanoma; HCT-15 colon; HT29 colon; SNB-75 CNS; SNB-19 CNS; U251 CNS; PC-3 prostate; SK-MEL-5 melanoma; UACC-62 melanoma; LOX IMVI melanoma; SK-MEL-28 melanoma; SK-MEL-2 melanoma.
What all share (experiment): NCI-60 one-dose screen, 48 h (100 = growth as untreated, 0 = no growth, -100 = all killed)
Holding throughout (conditions): 10 µM

Regarding `N#Cc1ncc(Br)c(NC2CCCCCC2)n1`, the growth with K-562 leukemia was 97.1%; with MALME-3M melanoma it was 145%; in the test with MDA-MB-231 breast, 98%; with RXF 393 renal, 95.2%; in the test with SF-268 CNS it was 111%; in the test with SF-295 CNS, 93.4%. For the same compound, the growth in the test with SF-539 CNS was 99.5%; with UACC-257 melanoma, 95%; with M14 melanoma, 114%; in the test on HCT-15 colon it was 92.3%; in the test with HT29 colon it was 120%; in the test with SNB-75 CNS, 83.8%. Also, the growth is 91.5% with SNB-19 CNS; 92% in the test with U251 CNS; 92.5% with PC-3 prostate; 103% in the test on SK-MEL-5 melanoma; 95.5% in the test with UACC-62 melanoma; 101% in the test on LOX IMVI melanoma. In addition, the growth in the test with SK-MEL-28 melanoma and in the test with SK-MEL-2 melanoma was 104% each time.
On to `Cn1c([N+](=O)[O-])cnc1/C=C1\Oc2ccccc2C1=O`, for which the growth with K-562 leukemia was 3.53% (active); with MALME-3M melanoma, -71.1% (active); with MDA-MB-231 breast, -31.7% (active); in the test on RXF 393 renal, -68.9% (active); in the test with SF-268 CNS, -49% (active); in the test on SF-295 CNS it was -1.94% (active). In addition, the growth was -43.4% (active) in the test on SF-539 CNS; -57% (active) with UACC-257 melanoma; -43.3% (active) in the test on M14 melanoma; 6.69% (active) in the test with HCT-15 colon; -23.7% (active) in the test with HT29 colon; 43.8% with SNB-75 CNS. Besides, the growth in the test on SNB-19 CNS is -17.3% (active); with U251 CNS it was -12.6% (active); in the test with PC-3 prostate, -21.4% (active); in the test with SK-MEL-5 melanoma, -94.1% (active); in the test with UACC-62 melanoma it was -90% (active); with LOX IMVI melanoma, -50.2% (active). Besides, the growth is -25.9% (active) in the test on SK-MEL-28 melanoma and -53.3% (active) with SK-MEL-2 melanoma.
Consider `CC1CN(Cc2ccccc2)C(=O)NC1=O` (stereo not given), for which the growth is 108% in the test with K-562 leukemia; 106% with MALME-3M melanoma; 107% in the test with MDA-MB-231 breast; 124% with RXF 393 renal; 103% in the test with SF-268 CNS; 126% in the test on SF-295 CNS. Besides, the growth with SF-539 CNS is 107%; in the test with UACC-257 melanoma it was 102%; with M14 melanoma it was 111%; in the test with HCT-15 colon it was 112%; in the test on HT29 colon, 109%; in the test with SNB-75 CNS it was 106%. For the same compound, the growth with SNB-19 CNS is 92%; with U251 CNS, 108%; with PC-3 prostate, 92.7%; in the test with SK-MEL-5 melanoma, 106%; in the test on UACC-62 melanoma, 96%; in the test with LOX IMVI melanoma, 103%. The growth in the test with SK-MEL-28 melanoma was 114%; in the test on SK-MEL-2 melanoma, 102%.
With `Cn1c([N+](=O)[O-])cnc1/C=C1\Oc2ccc(Cl)cc2C1=O`, the growth in the test on K-562 leukemia is 1.86% (active); with MALME-3M melanoma it was -55% (active); in the test with MDA-MB-231 breast it was -22.5% (active); in the test with RXF 393 renal it was -70.5% (active); in the test on SF-268 CNS it was -32.1% (active); with SF-295 CNS, -17.3% (active). The growth was -50.3% (active) in the test with SF-539 CNS; -41.7% (active) in the test with UACC-257 melanoma; -33% (active) with M14 melanoma; -8.74% (active) in the test with HCT-15 colon; -10.1% (active) with HT29 colon; 15.7% with SNB-75 CNS. The growth with SNB-19 CNS is -10.5% (active); in the test with U251 CNS, -18.2% (active); with PC-3 prostate, -17.9% (active); in the test with SK-MEL-5 melanoma, -92.7% (active); in the test with UACC-62 melanoma it was -74.2% (active); with LOX IMVI melanoma, -57.5% (active). Besides, the results for the growth in the test with SK-MEL-28 melanoma and in the test on SK-MEL-2 melanoma were -22.1% (active) and -42.2% (active), respectively.
Take `Clc1cc2c(c(CSc3nc4ccccc4n4cccc34)c1)OCOC2`: the growth with K-562 leukemia was 74.4%; in the test on MALME-3M melanoma it was 88.2%; with MDA-MB-231 breast, 65.8%; in the test with RXF 393 renal it was 34.2%; in the test on SF-268 CNS, 85.4%; in the test on SF-295 CNS, 79.5%. The growth is 67.2% in the test on SF-539 CNS; 61.3% with UACC-257 melanoma; 87.5% with M14 melanoma; 71.4% with HCT-15 colon; 88.3% with HT29 colon; 62% in the test with SNB-75 CNS. In addition, the growth with SNB-19 CNS is 107%; with U251 CNS, 85.9%; in the test on PC-3 prostate, 60.5%; in the test with SK-MEL-5 melanoma, 83.7%; with UACC-62 melanoma, 112%; in the test with LOX IMVI melanoma, 87.5%. In addition, the figures for the growth in the test on SK-MEL-28 melanoma and in the test on SK-MEL-2 melanoma were 92.8% and 79.7%, respectively.
For the compound `NC(=S)N=Nc1c(O)c2ccccc2c2ccccc12`, the growth in the test on K-562 leukemia was 42.2%; in the test on MALME-3M melanoma, 60.5%; with MDA-MB-231 breast, 76.7%; in the test on RXF 393 renal it was 99.4%; in the test with SF-268 CNS, 56.7%; in the test on SF-295 CNS it was 82.7%. The growth in the test with SF-539 CNS is 16.1%; with UACC-257 melanoma, -61.3% (active); in the test with M14 melanoma it was -68.6% (active); in the test on HCT-15 colon it was 23.3%; in the test on HT29 colon, 98.4%; in the test with SNB-75 CNS it was 75.9%. For the same compound, the growth in the test on SNB-19 CNS is 38.7%; in the test with U251 CNS it was 26.1%; with PC-3 prostate, 47.2%; in the test with SK-MEL-5 melanoma, -99% (active); with UACC-62 melanoma, -85.1% (active); in the test with LOX IMVI melanoma, 1.8% (active). Also, the growth was 35% in the test with SK-MEL-28 melanoma and 89% in the test on SK-MEL-2 melanoma.
Consider `CN(C)C=Nc1cc(Cl)ccc1Cl`, for which the growth with K-562 leukemia is 110%; with MALME-3M melanoma, 118%; in the test with MDA-MB-231 breast it was 103%; in the test with RXF 393 renal, 112%; with SF-268 CNS it was 112%; with SF-295 CNS it was 97%. Further, the growth is 111% in the test on SF-539 CNS; 90.2% in the test on UACC-257 melanoma; 107% in the test with M14 melanoma; 103% with HCT-15 colon; 100% with HT29 colon; 89.8% with SNB-75 CNS. The growth was 95.3% in the test on SNB-19 CNS; 115% in the test with U251 CNS; 99.8% in the test on PC-3 prostate; 101% in the test on SK-MEL-5 melanoma; 99.1% in the test with UACC-62 melanoma; 102% in the test with LOX IMVI melanoma. The growth is 102% in the test with SK-MEL-28 melanoma and 97% in the test on SK-MEL-2 melanoma.
